Laboratory results from ChEMBL document CHEMBL5308504, “Tm Shift (DSF) assay results for EUbOPEN Chemogenomics Library” (2023).

How the values were obtained:
Conditions in all cases: Compound concentration 20.0 uM, Protein concentration 2.0 uM, Result type QC Liability
[1] = target: Tyrosine-protein kinase ABL1 (Homo sapiens) (UniProt P00519)
[2] = target: Cyclin-dependent kinase 2 (Homo sapiens) (UniProt P24941)
[3] = target: Casein kinase I isoform delta (Homo sapiens) (UniProt P48730)
[4] = target: Glycogen synthase kinase-3 beta (Homo sapiens) (UniProt P49841)
[5] = target: Mitogen-activated protein kinase 1 (Homo sapiens) (UniProt P28482)
[6] = target: T1, Aurora kinase A (Homo sapiens) (UniProt O14965)
T1 sequence (whole entry): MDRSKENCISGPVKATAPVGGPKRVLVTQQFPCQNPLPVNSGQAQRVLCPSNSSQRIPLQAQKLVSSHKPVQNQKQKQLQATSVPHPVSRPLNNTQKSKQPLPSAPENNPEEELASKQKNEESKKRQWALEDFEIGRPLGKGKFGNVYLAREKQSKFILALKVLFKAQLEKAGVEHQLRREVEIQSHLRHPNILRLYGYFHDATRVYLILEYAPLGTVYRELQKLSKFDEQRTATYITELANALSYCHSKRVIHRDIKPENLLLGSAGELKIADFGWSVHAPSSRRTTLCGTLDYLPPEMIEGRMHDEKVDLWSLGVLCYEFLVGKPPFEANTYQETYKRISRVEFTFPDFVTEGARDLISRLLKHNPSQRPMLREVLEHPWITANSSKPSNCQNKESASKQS

Sequence of Glycogen synthase kinase-3 beta (Homo sapiens) (P49841 whole entry, looked up): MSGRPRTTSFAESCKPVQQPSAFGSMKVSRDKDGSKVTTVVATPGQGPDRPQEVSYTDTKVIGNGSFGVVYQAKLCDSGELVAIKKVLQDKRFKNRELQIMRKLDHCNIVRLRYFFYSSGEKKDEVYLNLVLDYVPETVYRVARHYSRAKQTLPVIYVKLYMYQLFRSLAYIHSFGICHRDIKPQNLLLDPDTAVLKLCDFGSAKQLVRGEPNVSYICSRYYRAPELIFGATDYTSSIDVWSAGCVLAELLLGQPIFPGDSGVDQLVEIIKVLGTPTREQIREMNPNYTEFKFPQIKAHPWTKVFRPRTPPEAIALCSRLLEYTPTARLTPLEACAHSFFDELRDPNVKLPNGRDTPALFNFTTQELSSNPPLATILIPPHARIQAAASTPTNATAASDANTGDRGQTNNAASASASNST
Sequence of Mitogen-activated protein kinase 1 (Homo sapiens) (P28482 whole entry): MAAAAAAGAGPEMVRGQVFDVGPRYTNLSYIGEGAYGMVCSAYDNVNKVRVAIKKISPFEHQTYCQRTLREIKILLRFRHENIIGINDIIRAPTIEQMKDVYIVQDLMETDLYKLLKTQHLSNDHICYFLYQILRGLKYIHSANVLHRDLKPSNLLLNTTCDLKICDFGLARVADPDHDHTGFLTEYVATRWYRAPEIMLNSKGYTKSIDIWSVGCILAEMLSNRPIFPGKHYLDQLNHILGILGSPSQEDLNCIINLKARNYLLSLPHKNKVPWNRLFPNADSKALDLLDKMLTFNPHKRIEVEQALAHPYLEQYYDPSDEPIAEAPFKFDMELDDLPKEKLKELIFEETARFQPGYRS
Sequence of Tyrosine-protein kinase ABL1 (Homo sapiens) (P00519 whole entry): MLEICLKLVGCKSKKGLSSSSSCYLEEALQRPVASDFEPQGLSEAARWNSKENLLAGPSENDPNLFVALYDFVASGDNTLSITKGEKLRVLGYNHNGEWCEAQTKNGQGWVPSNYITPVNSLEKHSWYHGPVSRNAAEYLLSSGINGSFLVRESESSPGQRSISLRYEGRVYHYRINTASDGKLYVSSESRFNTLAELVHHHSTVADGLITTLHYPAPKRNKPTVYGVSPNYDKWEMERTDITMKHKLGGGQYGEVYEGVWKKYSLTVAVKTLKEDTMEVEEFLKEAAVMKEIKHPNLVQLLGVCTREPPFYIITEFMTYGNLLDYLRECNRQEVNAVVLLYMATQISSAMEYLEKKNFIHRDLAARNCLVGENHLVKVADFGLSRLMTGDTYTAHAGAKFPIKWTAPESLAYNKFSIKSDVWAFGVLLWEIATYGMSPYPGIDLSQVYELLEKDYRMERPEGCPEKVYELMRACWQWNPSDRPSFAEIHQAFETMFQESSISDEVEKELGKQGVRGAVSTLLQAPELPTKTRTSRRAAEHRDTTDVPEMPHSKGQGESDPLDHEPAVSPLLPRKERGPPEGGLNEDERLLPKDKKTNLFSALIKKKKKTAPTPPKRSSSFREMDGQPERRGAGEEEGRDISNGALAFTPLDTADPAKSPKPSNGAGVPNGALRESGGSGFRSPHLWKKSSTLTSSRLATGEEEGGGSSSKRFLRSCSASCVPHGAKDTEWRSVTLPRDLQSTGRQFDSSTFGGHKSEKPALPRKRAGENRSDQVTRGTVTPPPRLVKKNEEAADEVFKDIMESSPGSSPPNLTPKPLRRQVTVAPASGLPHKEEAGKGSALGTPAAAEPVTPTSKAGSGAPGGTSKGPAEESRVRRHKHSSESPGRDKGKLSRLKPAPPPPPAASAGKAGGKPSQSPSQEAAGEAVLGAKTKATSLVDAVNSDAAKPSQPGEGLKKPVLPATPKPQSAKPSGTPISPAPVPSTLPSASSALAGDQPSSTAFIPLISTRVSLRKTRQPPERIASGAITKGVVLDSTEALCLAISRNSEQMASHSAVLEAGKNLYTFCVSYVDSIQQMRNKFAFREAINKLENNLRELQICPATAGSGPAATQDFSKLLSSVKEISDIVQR
Sequence of Casein kinase I isoform delta (Homo sapiens) (P48730 whole entry, looked up, canonical isoform): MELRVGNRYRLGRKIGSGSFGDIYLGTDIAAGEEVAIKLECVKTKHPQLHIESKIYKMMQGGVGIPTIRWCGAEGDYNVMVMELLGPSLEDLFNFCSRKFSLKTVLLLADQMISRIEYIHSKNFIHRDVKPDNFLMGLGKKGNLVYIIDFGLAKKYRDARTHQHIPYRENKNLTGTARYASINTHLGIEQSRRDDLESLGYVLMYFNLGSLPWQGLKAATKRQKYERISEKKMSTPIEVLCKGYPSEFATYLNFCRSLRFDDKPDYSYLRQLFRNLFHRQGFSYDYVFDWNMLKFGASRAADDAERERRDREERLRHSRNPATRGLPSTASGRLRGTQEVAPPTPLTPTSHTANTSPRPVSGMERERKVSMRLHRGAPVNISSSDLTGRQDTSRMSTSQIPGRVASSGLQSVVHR

| SMILES | ΔTm [1] [°C] | ΔTm [2] [°C] | ΔTm [3] [°C] | ΔTm [4] [°C] | ΔTm [5] [°C] | ΔTm [6] [°C] |
| --- | --- | --- | --- | --- | --- | --- |
| Fc1ccc(-c2nc(-c3c(F)cccc3F)[nH]c2-c2ccncc2)cc1 | 4.45 | 1.7 | 6.41 | 7.77 | 0.52 | -0.55 |
| CC(C)Oc1ccc(Cc2ccc(NC3=NCCN3)cc2)cc1 | 0.13 | 0.19 | -0.09 | -0.57 | -0.5 | -0.48 |
| Cc1ncsc1-c1ccc(CNC(=O)[C@@H]2C[C@@H](O)CN2C(=O)[C@@H](NC(=O)C2(F)CC2)C(C)(C)C)c(OCCOc2ccc(CN3CCN(c4cc(-c5ccccc5O)nnc4N)CC3)cc2)c1 | 0.25 | 4.72 | 2.6 | 9.47 | -1.54 | 3.64 |
| COc1ncc(-c2cc(-c3ncc(CN4C[C@@H](C)O[C@@H](C)C4)o3)c3cn[nH]c3c2)cc1NS(C)(=O)=O | 0.42 | 0.2 | 0.38 | -0.36 | 0.18 | 1.26 |
| Cc1nc2c(cc1F)c(-c1nnc3c(n1)NC(=O)C3(C)C)nn2Cc1cccc(F)c1F | 0.8 | 0.74 | 0.12 | -0.14 | 0.44 | -0.06 |
| CO[C@H]1C[C@@H]2CC[C@@H](C)[C@@](O)(O2)C(=O)C(=O)N2CCCC[C@H]2C(=O)O[C@H]([C@H](C)C[C@@H]2CC[C@@H](O)[C@H](OC)C2)CC(=O)[C@H](C)/C=C(\C)[C@@H](O)[C@@H](OC)C(=O)[C@H](C)C[C@H](C)/C=C/C=C/C=C/1C | 0.32 | -0.19 | -0.1 | -0.7 | -0.72 | -0.26 |
| Cn1cc(-c2cnc3ccc4ccc(CS(=O)(=O)NCc5ccccn5)cc4c(=O)c3c2)cn1 | 4.08 | 0.66 | 0.15 | 1.66 | -0.33 | 5.91 |
| c1ccc2c(-c3coc4cc(-c5ccc(N6CCNCC6)cc5)cnc34)ccnc2c1 | 3.66 | -0.03 | 1.09 | -0.47 | 0 | -0.46 |
| CSc1ccc(C[C@@H](C)C(=O)O)cc1Nc1nc(N2CC[C@H](N(C)C)C2)cc(C(F)F)c1C#N | 0.42 | 0.56 | 0.3 | 0.05 | 0.24 | 0.19 |
| CN(C)CC#Cc1ccc2[nH]c3c(c2c1)-c1nc(N)ncc1CCC3 | 0.75 | -0.08 | 3.05 | 0.06 | 0.46 | 1.23 |
| N=C(N)NCCC[C@H](NC(=O)CC1(CC(=O)N2CCN(C3c4ccccc4NC(=O)c4ccccc43)CC2)CCCC1)C(=O)NCCn1c(=O)n(-c2ccccc2)n(-c2ccccc2)c1=O (stereo not given in full) | -2.29 | -1.3 | -0.34 | -1.99 | -0.45 | -0.47 |
| O=C(CCSCc1ccco1)NNC(=O)N1Cc2ccccc2Oc2ccc(Cl)cc21 | 0.44 | 0.06 | -8.4 | -9.34 | 0.1 | 1.12 |
| O=C(O)Cc1cc(I)c(Oc2ccc(O)c(I)c2)c(I)c1 | -0.37 | 0.49 | 0.22 | -0.68 | -1.09 | 3.86 |
| O=C(O)c1cc(F)c2nc(N3[C@@H]4CC[C@H]3C[C@@H](OCc3c(-c5ccccc5OC(F)(F)F)noc3C3CC3)C4)sc2c1 | 0.23 | 0.38 | 0.11 | -5.45 | -0.82 | -8.04 |
| Cc1cc(CN)cc(C)c1-c1ncn(C)c1-c1cncn1C | 0.16 | -0.16 | 0.37 | 0.19 | 0.11 | -0.37 |
| COCCN1CCN(CCn2ccc(Nc3ncc4c(n3)-c3c(nn(C)c3-c3ccccc3)C[C@H]4C)n2)CC1 | 2.08 | 3.1 | 5.97 | 0.86 | 1.18 | 2.79 |
| CN(C)[C@H]1CC[C@H](Nc2ncc3ncnc(Nc4ccc(F)c(Cl)c4)c3n2)CC1 | 3.21 | 1.27 | 1.07 | 1.75 | 0.51 | 0.2 |
| Cc1nc(Nc2cnn(C3CCNCC3)c2)nc2c1N(C)C(=O)c1cc3ccccc3cc1N2C | 2.1 | -1.03 | 0.48 | -0.49 | 0.6 | 1.73 |
| COc1ccccc1S(=O)(=O)Nc1ccc2c(c1)CN(C)C(=O)N2 | 0.09 | 1.13 | 0.79 | -0.57 | 0.21 | -0.1 |
| CS(=O)(=O)CCNCc1ccc(-c2ccc3ncnc(Nc4ccc(OCc5cccc(F)c5)c(Cl)c4)c3c2)o1 | 0.09 | 0.9 | 0.12 | -0.86 | 0.56 | -0.38 |
| c1ccc2c(c1)SCc1c-2[nH]c2ccccc12 | -6.18 | -4.12 | -0.03 | 1.83 | 0.46 | -4.16 |
| O=C(Nc1cc2cc[nH]c(=O)c2cc1Cl)[C@H]1CNC[C@@H]1c1cccnc1 | 0.03 | 0.53 | 0.29 | -0.6 | 0.49 | -0.12 |
| Cc1cc(-c2ccnc(Nc3cnn(C)c3)n2)ccc1CNC(=O)N1CC(OC(C)C)C1 | 6.49 | 1.31 | 0.77 | 0.38 | 0.39 | 8.06 |
| COc1cc(-c2cc3ncccc3c(OC[C@H]3CNC(=O)C3)n2)cc(OC)c1OC1CCOCC1 | 1.45 | -0.03 | 2.63 | -0.87 | 0.16 | 5.56 |
| CC(C)[C@H](CO)Nc1nc(Nc2ccc(C(=O)O)c(Cl)c2)c2ncn(C(C)C)c2n1 | 6.07 | 9.51 | 2.59 | 2.37 | 4.14 | 7.69 |
